Molecules are shown by their SMILES. In all, about 63,000 compounds went through this assay and about 1,100 (1.7%) were called active. Cut-off read from the data, not from the text of the source: active = cytotoxicity above about 50%; inactive = the rest. The list comes from a sample in which actives are over-represented; it also holds similar structures and randomly drawn compounds. Potency and affinity values are given separately.

This test is described as follows: cytotoxicity in HPDE-C7 cells, cell-based, fluorescence, HTS (AID 430).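 Note: cells exposed to compound for 48 hours before viability readout; 0% = vehicle and 100% = reference cytotoxic drug.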 Conditions: HPDE-C7 pancreatic duct cells viability, at 10 µM, stronger effect = higher value.
`O=c1nc2n(c3ccccc13)Cc1ccccc1-2`: the cytotoxicity was -1.4% (inactive). Take `COc1ccc(C(NC(C)=O)c2ccc3cccnc3c2O)c(OC)c1` (stereo unspecified): the cytotoxicity was 11.7% (inactive). The result for `CC12C=CC3(O1)C(C(=O)N(c1cccnc1)C3C(=O)NC1CCCCC1)C2C(=O)Nc1ccccc1` (stereo unspecified) reads -6.3% (inactive); that for `COc1ccc(C(=O)CSc2nnc(-c3ccccc3)o2)cc1`, -13.3% (inactive); that for `Nc1c(S(=O)(=O)c2cccs2)c2nc3ccccc3nc2n1Cc1cccs1`, -1.9% (inactive). The result for `CCOC(=O)c1[nH]c2ccc(F)cc2c1NC(=O)C(C)N1CCc2cc(OC)c(OC)cc2C1` (stereo unspecified) reads 58.6% (active); that for `COc1cc(OC)cc(-n2nnnc2SCC(=O)N2CCCC2)c1`, -7.2% (inactive). In the case of `O=C(CSc1ccc2c(c1)OCCO2)NCCN1C(=O)CSC1=O` it was 3.6% (inactive); in that of `Cn1c(C(=O)N2CCN(c3ccc(Cl)cc3)CC2)cc2c(=O)n(C)c3ccccc3c21`, 6.6% (inactive); in that of `N#Cc1ccc(-c2ccco2)nc1SCC(=O)c1ccc(Cl)cc1`, 21.1% (inactive). Turning to `CCn1c2ccccc2c2cc(CN3CCN(C(=O)c4ccco4)CC3)ccc21`, the cytotoxicity was -25.2% (inactive). In the case of `CCCCc1ccc(NC(=O)OC)cc1` it was -16.3% (inactive).

For `O=C1NC(c2cccs2)Nc2sc3c(c21)CCCC3` (stereo unspecified), the cytotoxicity was 0.6% (inactive).

For the compound `O=C(O)CN1CCN(Cc2ccc(F)cc2Cl)C1=O`, the cytotoxicity was -10.1% (inactive).

Consider `O=c1[nH]c(NCCCO)nc2c1C1(CCCC1)Cc1ccccc1-2`, for which the cytotoxicity was 23.9% (inactive). On to `O=C(OC1CCCCC1)c1ccc(NC(=O)c2ccco2)cc1`, for which the cytotoxicity is 58.1% (active). Regarding `Cc1nc2ccc(N3C(=O)CCC3=O)cc2[nH]1`, the cytotoxicity was -18.8% (inactive). Regarding `Cc1cccc(N(C(=O)Cn2nnc3ccccc32)C(C(=O)NCc2ccco2)c2ccncc2)c1` (stereo unspecified), the cytotoxicity was 5.1% (inactive). `Cc1ccc(-c2nsc3c(N4CCN(C(=O)c5ccco5)CC4)ncnc23)cc1`: the cytotoxicity was -21.7% (inactive). In the case of `CCCCCC/C(=N/O)c1ccccn1` it was 51.4% (active); in that of `COc1ccc(C(=O)c2coc3ccc(O)c(CN4CCCCC4)c23)cc1`, 14.9% (inactive). Regarding `CN1CCN(Cc2c(O)ccc3c(=O)c(Oc4ccccc4Cl)c(C(F)(F)F)oc23)CC1`, the cytotoxicity was -17% (inactive). In the case of `O=c1[nH]c2ccccc2cc1-c1noc(-c2cccnc2)n1` it was 6.4% (inactive); in that of `O=C1CC(c2ccc3c(c2)OCO3)c2cc3c(cc2N1)OCO3` (stereo unspecified), -5.6% (inactive). The result for `Cc1nc2sc(C(c3ccccc3)N3CCC(O)CC3)c(O)n2n1` (stereo unspecified) reads 7.2% (inactive). Consider `Cc1csc2ncc(C(=O)Nc3ccccc3F)c(=O)n12`, for which the cytotoxicity is 51.2% (active). The result for `CSc1nc2cc(F)c(F)cc2n1C` reads -9.5% (inactive); that for `Cc1nc(NC(=O)c2ccccc2)sc1-c1csc(N)n1`, 39.2% (inactive). In the case of `COc1ccc(-c2nnc3n2N=C(c2ccccc2)CS3)cc1OC` it was -2.9% (inactive); in that of `COc1ccccc1-c1cc(C(=O)Nc2cccnc2)no1`, 79.8% (active); in that of `Cn1c(=O)c2c(nc(SCCN3CCOCC3)n2Cc2ccc(F)cc2)n(C)c1=O`, 3.9% (inactive). The result for `Cc1ccc(NC(=O)CS(=O)CC(=O)Nc2cccc(C)c2C)cc1F` (stereo unspecified) reads -15.9% (inactive).

As for `Cc1cc(NC(=O)CCC(=O)N(c2ccccc2)C(C(=O)NCC2CCCO2)c2cccnc2)no1` (stereo unspecified), the cytotoxicity was -0.6% (inactive). In the case of `C#CCSC1=C(C#N)C(c2cccs2)C(C(=O)OCC)=C(C)N1` (stereo unspecified) it was 53% (active); in that of `CC1(C)C2CC=C(/C=N/n3cnnc3)C1C2` (stereo unspecified), -4.1% (inactive); in that of `CC(=O)C1=C(C)NC(SCC(=O)c2ccc(Cl)cc2Cl)=C(C#N)C1c1ccco1` (stereo unspecified), 40.9% (inactive). The result for `CCOC(=O)c1ccc(N=c2sc(C(=O)OC)cc(=O)n2C2CC2)cc1` reads 23.6% (inactive); that for `COC(=O)CCC(=O)Nc1sc2c(c1C#N)CCCC2`, -8% (inactive); that for `Cc1ccc(Nc2nc(CSc3nnnn3-c3ccccc3)cs2)cc1`, 32.1% (inactive).

For the compound `COc1ccc(OC)c(Nc2nc(-c3ccc(O)c(O)c3)cs2)c1`, the cytotoxicity is 67.2% (active).

With `O=C(Nc1ccccc1N1CCN(c2ccc(F)cc2)CC1)C1CCCCC1`, the cytotoxicity is -6.3% (inactive). Consider `COC(=O)c1sc(NC(=O)COc2ccccc2OC)nc1C`, for which the cytotoxicity was -3% (inactive). As to `Nc1ccc(-n2c(N)c(C(=O)NCc3ccc4c(c3)OCO4)c3nc4ccccc4nc32)cc1`, the cytotoxicity is 26.7% (inactive).

In the case of `O=C(c1ccc(Br)o1)N1CCN(Cc2ccc3c(c2)OCO3)CC1`, the cytotoxicity was -8.7% (inactive). In the case of `CCCCn1c2nc3ccccc3nc2c2c(=O)n(C(C)CC)cnc21` (stereo unspecified) it was -10.4% (inactive); in that of `COCCCN1C(=O)c2[nH]nc(-c3ccccc3O)c2C1c1ccc(Cl)cc1` (stereo unspecified), 67.3% (active). In the case of `C=C(C)COc1ccc(-c2nc(N)nc(C)c2Oc2ccccc2OC)c(O)c1` it was -1.3% (inactive). In the case of `Nc1c(C(=O)NC2CCCC2)sc2nc(-c3cccs3)ccc12`, the cytotoxicity was 10.5% (inactive). The result for `CN1CCN(CCCN2c3ccccc3Sc3ccc(Cl)cc32)CC1` reads 75% (active); that for `COC(=O)CN1C(=O)CC(C)(C)S(=O)c2ccccc21` (stereo unspecified), -9.1% (inactive). `CCn1c(CSc2nccn2C)nc2cc(C(=O)O)ccc21`: the cytotoxicity was 2.6% (inactive). The result for `O=C(c1ccc(CS(=O)(=O)Cc2ccc(Cl)cc2)o1)N1CCCC1` reads 7.7% (inactive); that for `COc1ccccc1C(=O)Nc1ccc2c(c1)nc(CCNC(C)=O)n2C`, -7.3% (inactive). The result for `CCOC(=O)c1[nH]c(C)c(C(=O)NCc2ccccn2)c1C` reads -28.2% (inactive). The result for `COc1ccc(-c2nc(-c3cccs3)c(-c3cccs3)[nH]2)cc1O` reads 71.6% (active); that for `COc1ccc(Cn2nnnc2CN2CCC(c3nc4ccccc4s3)CC2)cc1`, -9.8% (inactive); that for `COc1ccc2c(C)nc(Nc3nc(C)cc(=O)[nH]3)nc2c1`, 80.7% (active). For `CCOC(=O)c1cnc(SCC(=O)Nc2nnc(CC)s2)nc1N`, the cytotoxicity is -4.3% (inactive). The result for `Cc1cc(C)c2nc(N)sc2c1` reads 3.8% (inactive); that for `O=C(c1ccco1)N1c2ccccc2Sc2ccccc21`, 4.4% (inactive). The result for `O=C(Nc1ccc(Cl)cc1)c1cc2nc(-c3ccco3)cc(C(F)(F)F)n2n1` reads 66.2% (active); that for `CC(=O)Oc1ccc(N2C(=O)C3C(C2=O)C2(C)C=CC3(C)O2)cc1` (stereo unspecified), -4% (inactive).

As for `COc1ccc(C(c2sc3nc(C)nn3c2O)N2CCC(O)CC2)cc1OC` (stereo unspecified), the cytotoxicity is -15.1% (inactive). Consider `CCN=C1SC(C(=O)NCCc2ccccc2)CC(=O)N1CC` (stereo unspecified), for which the cytotoxicity was 5.8% (inactive). As for `CC(C)=CC(=O)Nc1ccccc1C(N)=O`, the cytotoxicity is 3.7% (inactive). As for `COCCn1c(SCC(=O)Nc2cccc(C)c2)nnc1C(C)C`, the cytotoxicity was 1% (inactive).

Consider `Cc1cc(C)n2nc(SCC#N)nc2n1`, for which the cytotoxicity is 1.5% (inactive).

In the case of `C=CCSC1=N/C(=C\C=C\c2ccco2)C(=O)S1`, the cytotoxicity was 45.9% (inactive).

Regarding `Cc1cccc(-c2nnn(CC/C(N)=N/O)n2)c1`, the cytotoxicity is 2.8% (inactive). For the compound `CC(=O)C1=C(C)NC(SCC(=O)c2ccc(Cl)c(Cl)c2)=C(C#N)C1c1ccco1` (stereo unspecified), the cytotoxicity was 75.6% (active). For the compound `Cc1c(/C=N/n2cnnc2)c2ccccc2n1CCOc1ccc(Cl)cc1`, the cytotoxicity is 15.9% (inactive). The result for `COC(=O)CSc1nc(-c2cccs2)ccc1C#N` reads 29.9% (inactive). For `Cc1cccn2c(=O)c3cc(C(=O)N4CCc5ccccc54)n(C)c3nc12`, the cytotoxicity is 10.4% (inactive).

`O=C1NC2(CCCC2)N=C1c1ccc(Cl)cc1`: the cytotoxicity was -2.7% (inactive).

For the compound `COc1ccc(NC(=O)CSc2nnc(CNC(=O)c3ccco3)o2)c(OC)c1`, the cytotoxicity is -0.9% (inactive). With `Cc1nc2ccc(S(=O)(=O)NCC(=O)N3CCC(C)CC3)cc2s1`, the cytotoxicity was -1% (inactive). In the case of `CC(=O)c1ccc(NC(=O)C2CCC(C)NC2=O)cc1` (stereo unspecified) it was -4.9% (inactive); in that of `COc1cc(NS(=O)(=O)c2ccc(OC)c(C)c2C)c(OC)cc1Cl`, 60.7% (active); in that of `CCNS(=O)(=O)c1ccc(NC(=O)c2ccccc2OCC)cc1`, 10.2% (inactive).

`C=CCc1cc(C)ccc1OCC(O)CN1CCN(c2ccccc2)CC1` (stereo unspecified): the cytotoxicity is 22.9% (inactive). Regarding `Nc1nc(NC(=O)c2cccnc2)nn1-c1ccccc1`, the cytotoxicity was 3.1% (inactive).

For `COc1ccc2sc(C)nc2c1NC(C)=O`, the cytotoxicity was -5.3% (inactive). The result for `COc1cccc(C2/C(=C(\O)c3ccc(OC)c(OC)c3)C(=O)C(=O)N2c2cc(C)on2)c1` (stereo unspecified) reads 20.9% (inactive); that for `CCc1nc(OCCN(C)C)c2oc3ccccc3c2n1`, -12.4% (inactive); that for `Cc1cc(NC(=O)c2c(-c3ccccc3Cl)noc2C)no1`, -12.4% (inactive). With `CCCn1c(C)cc(C(=O)COc2ncnc3sccc23)c1C`, the cytotoxicity is -1.4% (inactive). As to `CCN1C(=O)c2cccc3c(NC(=O)c4ccc(S(=O)(=O)N(C)C)cc4)ccc1c23`, the cytotoxicity was -24.8% (inactive).

On to `COc1ccc(Nc2oc(-c3ccccc3Cl)nc2C#N)cc1`, for which the cytotoxicity is 57.9% (active). In the case of `CCCC1=C(C(=O)OCC)C(c2ccccc2OC)NC(=O)N1` (stereo unspecified) it was -16.5% (inactive); in that of `Cc1ccc(-c2cc(-c3ccccc3Cl)[nH]n2)c(O)c1`, 67.3% (active).

With `CN(c1ccccc1)S(=O)(=O)c1ccc(C(=O)Nc2nccs2)cc1`, the cytotoxicity was -7.3% (inactive). Regarding `Cc1ccc2c(c1)c1c3n2CCN(C(=O)CN2CCN(C)CC2)C3CCC1` (stereo unspecified), the cytotoxicity was 42.4% (inactive). The result for `Cc1cc(=O)[nH]c(N2CCN(C(c3ccccc3)c3ccccc3)CC2)n1` reads -6% (inactive); that for `CCOC(=O)c1sc(NC(=O)CSc2nc3c(cc2C#N)CCCCCC3)c(C#N)c1C`, 79.6% (active). In the case of `CCOC(=O)C(Cc1c[nH]c2ccccc12)NC(=O)CNC(C)=O` (stereo unspecified) it was 2.5% (inactive); in that of `Cc1nc(CNS(=O)(=O)c2ccc3c(c2)CCCC3)cs1`, -11.4% (inactive).

For the origin of these results see PubChem BioAssay AID430 (Sanford-Burnham Center for Chemical Genomics, 2006).
